Compounds without any hit were thinned out: in the full panel of roughly 83,000, 20% have a hit.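 Single-dose data. Exposure time 48 hours. Values below 10 considered active.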 Values without a mark were called inactive. The source made the active and inactive calls.

Holding throughout (experiment): NCI-60 one-dose screen, 48 h (100 = growth as untreated, 0 = no growth, -100 = all killed)
Conditions in all cases: 10 µM unless noted

Assay [1] deals with HCT-15 colon.
The test system of assay [2] is HT29 colon.
The subject of assay [3] is SNB-75 CNS.
Assay [4] deals with SNB-19 CNS.
The test system of assay [5] is U251 CNS.
For assay [6], the system named is SK-MEL-5 melanoma.
Assay [7] deals with UACC-62 melanoma.
Assay [8] relates to LOX IMVI melanoma.
Assay [9] relates to SK-MEL-28 melanoma.

With `Cc1ccc2c(c1)C(=O)/C(=C/c1cccc(OCC(=O)c3ccc(Cl)cc3)c1)CS2`, the growth in assay [1] was 81.3%; in assay [2] it was 87.9%; in [3], 87.6%; in [4] it was 93.9%; in [5], 89.7%; in [6], 85.1%. The growth in [7] is 76.2%; in assay [8] it was 75.3%; in assay [9], 123%.
As for `COc1ccc2nc(NC(=O)CSc3nnc4n3S(=O)(=O)c3ccccc3N4c3ccccc3)sc2c1`, the growth in [1] was 93.7%; in assay [2], 102%; in assay [3], 77.5%; in assay [4], 97.2%; in assay [5], 94.9%; in assay [6], 99.1%. In addition, the growth in assay [7] was 82.6%; in [8], 85.5%; in assay [9], 109%.
Consider `O=C1/C(=C/N2N=C(c3ccc4ccccc4c3)CC2c2ccccc2O)SC(=S)N1c1cccnc1` (configuration not stated), for which the growth was 12.4% in assay [1]; 10.7% in assay [2]; -4.45% (active) in assay [3]; 40.1% in [4]; 16.1% in [5]; 64% in [6]. Moreover, the growth in assay [7] is 66.2%; in assay [8], 27.5%; in assay [9], 78.6%.
Take `O=C(NCCN1CCOCC1)Nc1ccc(-c2cc3c(Nc4ccc(Oc5cccc(C(F)(F)F)c5)c(Cl)c4)ncnc3s2)cc1`: the growth was -56.2% (active) in [1]; -69.2% (active) in assay [2]; -48.4% (active) in assay [3]; 43.1% in [4]; 0.383% (active) in [5]; -90.9% (active) in [6]. Also, the growth in assay [7] was -40.3% (active); in [8], -86.6% (active); in [9], -49.8% (active).
On to `COc1ccc(C(=O)COc2cccc(/C=C3\CSc4ccccc4C3=O)c2)cc1`, for which the growth in assay [1] was -54.1% (active); in assay [2], -88.2% (active); in [3] it was 91.6%; in assay [4], 63.6%; in [5], -86.7% (active); in [6], -75.8% (active). The growth in assay [7] was -72% (active); in assay [8], -100% (active); in assay [9] it was -62.3% (active).
As for `Cc1cc(C)nc(SC2=C(Nc3ccc(O)cc3)C(=O)N(Cc3ccccc3)C2=O)n1`, the growth in assay [1] was 89.5% [40 µM]; in assay [2], 119% [40 µM]; in assay [3], 89.8% [40 µM]; in assay [4] it was 85.1% [40 µM]; in assay [5] it was 91.9% [40 µM]; in assay [6], 82.4% [40 µM]. For the same compound, the growth was 68.4% [40 µM] in [7], 82.8% [40 µM] in assay [8] and 112% [40 µM] in [9].
In the case of `N#Cc1c(N)n(CCNC(=O)c2ccccc2)c2nc3ccccc3nc12`, the growth was 111% in assay [1]; 104% in [2]; 116% in assay [3]; 119% in assay [4]; 115% in assay [5]; 132% in assay [6]. Besides, the growth is 103% in assay [7], 113% in [8] and 123% in assay [9].
For `O=C(CCN1C(=O)/C(=C/c2ccc(Cl)cc2)SC1=S)NCCCN1CCOCC1`, the growth in assay [1] was 98%; in assay [2] it was 105%; in [3] it was 92.4%; in assay [4], 101%; in [5], 102%; in [6], 97.5%. Besides, the growth is 92.4% in assay [7], 99.7% in assay [8] and 100% in assay [9].
`COc1ccc(-n2nc(C)c3c(Nc4ccc(NC(=O)Nc5c(Cl)cccc5Cl)cc4)ncnc32)cc1`: the growth is 72.2% in assay [1]; 31.4% in assay [2]; 55.9% in assay [3]; 79.4% in [4]; 63.3% in assay [5]; 5.92% (active) in assay [6]. Also, the values for the growth in assay [7], in [8] and in assay [9] were 46.7%, 39.1% and 81.9%, respectively.
As for `COc1ccc2c(c1)O/C(=C\c1cccc(OCC(=O)Nc3nc4c(s3)CCCC4)c1)C2=O`, the growth in assay [1] was 84.8%; in assay [2], 84.7%; in assay [3], 29.3%; in assay [4], 76.1%; in [5], 73.1%; in assay [6], 97.9%. In addition, the growth was 76.1% in [7], -100% (active) in [8] and 114% in assay [9].
Turning to `FC(F)(F)c1ccc(-c2cn3nc(-c4c[nH]c5ccc(Br)cc45)sc3n2)cc1`, the growth was 70.6% in [1]; 97.4% in assay [2]; 86.1% in assay [3]; 100% in assay [4]; 92.2% in assay [5]; 96.3% in assay [6]. Further, the growth is 84.8% in [7], 88.2% in [8] and 111% in assay [9].
As to `O=C(CN(C(=O)Cn1c(=O)n2nnnc2c2ccccc21)c1ccccc1C(F)(F)F)Nc1ccc(C(F)(F)F)cc1`, the growth in assay [1] is 102%; in assay [2] it was 110%; in assay [3], 91%; in assay [4] it was 95.6%; in assay [5], 99.1%; in assay [6], 102%. The results for the growth in assay [7], in assay [8] and in [9] were 101%, 98.9% and 108%, respectively.
Regarding `O=C1c2ccccc2C(=O)c2c(N=Nc3[nH]c(=S)[nH]c3O)cccc21`, the growth was 23.2% in assay [1]; 9.93% (active) in assay [2]; -20.2% (active) in [3]; 28.9% in [4]; 12.8% in assay [5]; 13.8% in assay [6]. Further, the growth in assay [7] is 32.5%; in [8], 34.1%; in [9], 52%.
Take `CCCc1cc(=O)n2c(C(=O)Nc3ccc(F)cc3)c(C(=O)Nc3ccc(F)cc3)sc2n1`: the growth in assay [1] was 83% [30 µM]; in assay [2], 53.8% [30 µM]; in assay [3] it was -15.9% [30 µM] (active); in assay [4] it was 48.4% [30 µM]; in assay [5] it was 41.6% [30 µM]; in assay [6], 82.8% [30 µM]. The figures for the growth in [7], in assay [8] and in assay [9] were 84% [30 µM], 65.1% [30 µM] and 77.7% [30 µM], respectively.
For `O=C1OCC2=C1C(c1ccncc1)c1cc3c(cc1N2CCO)OCO3` (configuration not stated), the growth in assay [1] was 103%; in [2], 106%; in [3] it was 95.7%; in assay [4], 100%; in assay [5] it was 96.7%; in assay [6], 98.6%. Besides, the growth in assay [7] is 94.9%; in assay [8], 99.9%; in assay [9], 102%.
On to `NC(=O)c1cc(Br)ccc1NC(=O)/C=C/c1ccccc1`, for which the growth in assay [1] was 30.9%; in assay [2] it was 13.9%; in assay [3], -7.05% (active); in assay [4], 47.2%; in [5], 28.7%; in [6] it was 12.2%. In addition, the growth in assay [7] is 43%; in assay [8], 52.1%; in [9] it was 42.2%.
With `O=C(N/N=C/c1ccccc1O)c1ccccc1Nc1ccnc(C(F)(F)F)c1`, the growth in assay [1] is 24.6%; in assay [2], 41.3%; in assay [3], 20.7%; in [4], 21.8%; in assay [5], 18.8%; in assay [6], -64.5% (active). In addition, the results for the growth in [7], in assay [8] and in [9] were -19.1% (active), 7.93% (active) and 28.3%, respectively.
For the compound `CCCCn1cnc2c(Sc3c([N+](=O)[O-])ncn3C)nc(N)nc21`, the growth in assay [1] was 91.6%; in assay [2], 99.7%; in assay [3], 84.3%; in assay [4], 96.3%; in assay [5], 101%; in [6] it was 103%. Besides, the growth in assay [7] is 88.9%; in [8], 107%; in assay [9] it was 98.8%.
Consider `COc1ccc(-n2nc(C)c3c(Nc4ccc(NC(=O)Nc5ccc(Cl)c(C(F)(F)F)c5)cc4)ncnc32)cc1`, for which the growth in assay [1] is -9.82% (active); in [2], 1.57% (active); in [3] it was -4.71% (active); in assay [4], 13.5%; in assay [5], -29.2% (active); in assay [6] it was -44.7% (active). For the same compound, the growth in [7] was 4.84% (active); in [8], -81.4% (active); in [9], 4.78% (active).
Take `C=C(C)C(=O)Nc1ccc(NC(C)C)cc1`: the growth was 125% in [1]; 114% in assay [2]; 102% in assay [3]; 105% in assay [4]; 123% in assay [5]; 134% in [6]. Besides, the figures for the growth in assay [7], in assay [8] and in assay [9] were 118%, 114% and 119%, respectively.
For the compound `CN1CCN=C1c1ccc(NC(=O)c2ccc(C(=O)Nc3ccc(C4=NCCN4C)cc3)cc2)cc1`, the growth is 108% in assay [1]; 98.8% in assay [2]; 91.2% in assay [3]; 92% in [4]; 93.6% in assay [5]; 84.7% in assay [6]. In addition, the figures for the growth in [7], in [8] and in assay [9] were 91.8%, 94.2% and 110%, respectively.
For `COc1ccc(CCNc2nc3c(c(=O)n(Cc4ccc(Br)cc4)c(=O)n3C)n2C)cc1OC`, the growth is 102% in assay [1]; 103% in assay [2]; 84.5% in assay [3]; 94.5% in [4]; 92% in assay [5]; 68% in assay [6]. Further, the growth in assay [7] was 74.8%; in assay [8] it was 94.5%; in [9], 99%.
For the compound `COc1ccc(-c2cc(Nc3ccnc(N4CCOCC4)n3)on2)cc1`, the growth was 20.3% in [1]; 9.4% (active) in assay [2]; -3.66% (active) in assay [3]; 39% in [4]; 23.2% in [5]; 19.7% in assay [6]. Also, the results for the growth in assay [7], in [8] and in [9] were 60.5%, 51.9% and 69.3%, respectively.
`O=C1NC(=Nc2ccc(O)cc2)S/C1=C\c1cccc(Cl)c1`: the growth in assay [1] was 30.1%; in assay [2], 109%; in assay [3], 70.9%; in assay [4] it was 73.5%; in [5], 59.3%; in [6] it was 70.6%. For the same compound, the results for the growth in assay [7], in assay [8] and in [9] were 80.9%, 53.4% and 94.7%, respectively.
Turning to `COc1ccc(C(=O)c2sc3nc(C)cc(C)c3c2N)cc1OC`, the growth is 85.4% in [1]; 88.2% in [2]; 84.3% in assay [3]; 79.6% in [4]; 66% in [5]; 93.4% in assay [6]. For the same compound, the values for the growth in assay [7], in assay [8] and in [9] were 80.8%, 96.5% and 101%, respectively.
As to `COc1ccc(-n2nc(C)c3c(Oc4ccc(NC(=O)Nc5c(Cl)cccc5Cl)cc4)ncnc32)cc1`, the growth in assay [1] is 105%; in assay [2] it was 107%; in assay [3] it was 93.6%; in [4] it was 98.5%; in [5], 96.9%; in assay [6], 99.9%. Besides, the growth in assay [7] was 98.4%; in assay [8], 100%; in assay [9], 106%.
On to `CCOC(=O)c1c(CN2CCN(C)CC2)nc2ccc(Cl)cc2c1-c1ccccc1`, for which the growth was 62.9% in assay [1]; 18% in assay [2]; 58.6% in assay [3]; 86.8% in assay [4]; 64.4% in assay [5]; 18.3% in assay [6]. For the same compound, the growth in [7] is 86.3%; in [8], 54.4%; in assay [9] it was -22.6% (active).
Consider `COC(=O)[C@@H]1CCCN1C(=O)[C@@H]1CCCN1C(=O)[C@H](Cc1ccccc1)NC(=S)Nc1cc(C(F)(F)F)cc(C(F)(F)F)c1`, for which the growth in assay [1] was 76.4%; in assay [2] it was 74.7%; in assay [3] it was 73.8%; in [4], 33.3%; in assay [5], 7.88% (active); in assay [6], 86.4%. For the same compound, the results for the growth in [7], in [8] and in assay [9] were 85.3%, 88.5% and 85.3%, respectively.
